Measurements published in the supplement of paper PMC10646978.
± gives the standard deviation.

Columns and labels:
Settings in all cases: modulator concentration 10 µM
[1] = system: RAW-Dual (murine macrophage reporter line); assay: NF-kB reporter (SEAP) activity fold change vs agonist alone; higher = enhanced NF-kB activity
Method in brief: (§1)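 In 384-well plates holding 50 000 RAW-Dual murine macrophage reporter cells per well, compound at 10 μM final was pre-incubated for 1 hour at 37 °C, after which a PRR agonist was added overnight. Supernatant SEAP read with QUANTI-Blue at 620 nm absorbance reported NF-κB, and Lucia luciferase read with QUANTI-Luc luminescence reported IRF. Fold change values come from dividing each reporter signal by the mean of agonist-only control wells on the same plate, averaged over replicate plates with propagated errors.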

[2] = system: RAW-Dual (murine macrophage reporter line); assay: IRF reporter (Lucia luciferase) activity fold change vs agonist alone; higher = enhanced IRF activity
Method in brief: as §1

[3] = system: RAW-Dual (murine macrophage reporter line); assay: viability score (confluency relative to resting cells, overnight) (fraction); higher = more viable, active = viable (0.7 or more)
Method in brief: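 Overnight exposure to 10 μM final compound was carried out on RAW-Dual macrophages in 384-well plates. IncuCyte software generated two confluency masks over all wells imaged with IncuCyte. The viability score gives confluency in relation to resting cells. A compound met the cutoff if each mask exceeded 70% of resting cells.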

[4] = agonist: CpG ODN 1826 0.5 ug/mL

Row | SMILES | NF-kB reporter [1, 4] | NF-kB reporter ([1]; agonist: LPS 0.1 ug/mL) | NF-kB reporter ([1]; agonist: MPLA […]) | IRF reporter ([2]; agonist: 3'3'-cGAMP 10 ug/mL) | IRF reporter ([2]; agonist: LPS 0.1 ug/mL) | IRF reporter ([2]; agonist: MPLA […]) | viability score [3]
1 | O=C(NCC(O)(c1ccccc1)C(F)(F)F)c1ccc(Br)o1 (configuration not stated) | 0.943 ± 0.054 | 0.86 ± 0.12 | 0.929 ± 0.036 | 0.858 ± 0.038 | 1.04 ± 0.065 | 1.05 ± 0.15 | 0.948 (active)
2 | O=C(CSc1nc(-c2ccccc2)c(-c2ccccc2)[nH]1)N1CCOCC1 | 1.05 ± 0.32 | 1.08 ± 0.16 | 1.05 ± 0.1 | 0.897 ± 0.032 | 1.28 ± 0.17 | 1.32 ± 0.17 | 0.996 (active)
3 | c1ccc(-c2cc3c4cccn4ccn3c2)cc1 | 1.03 ± 0.1 | 0.87 ± 0.068 | 0.848 ± 0.085 | 0.31 ± 0.029 | 1.29 ± 0.21 | 1.32 ± 0.39 | 1.04 (active)
4 | CCOc1ccc(S(=O)(=O)NC(C)(C)C)cc1C | 0.972 ± 0.081 | 0.852 ± 0.072 | 1.13 ± 0.12 | 0.971 ± 0.044 | 1.38 ± 0.082 | 1.53 ± 0.14 | 0.868 (active)
5 | CC1=C(C(=O)OCC(F)(F)C(F)(F)F)C(c2ccccc2)NC(=O)N1 (configuration not stated) | 0.847 ± 0.052 | 0.975 ± 0.077 | 0.863 ± 0.053 | 1.31 ± 0.05 | 1.34 ± 0.089 | 1.23 ± 0.23 | 0.934 (active)
6 | C[C@H]1O[C@H]1P(=O)(O)O.NC(CO)(CO)CO | 0.922 ± 0.053 | 1.05 ± 0.064 | 0.977 ± 0.079 | 0.937 ± 0.036 | 1.06 ± 0.15 | 0.989 ± 0.2 | 0.994 (active)
7 | Cc1nc2ccc(CN(C)c3ccc(C(=O)N[C@@H](CCC(=O)O)C(=O)O)s3)cc2c(=O)[nH]1 | 1.28 ± 0.1 | 1.03 ± 0.052 | 1.18 ± 0.1 | 0.863 ± 0.042 | 1.09 ± 0.063 | 1.07 ± 0.12 | 1 (active)
8 | CC(C)(Oc1ccc(Cl)cc1)C(=O)Nc1cnoc1 | 1.05 ± 0.097 | 1.09 ± 0.082 | 1.08 ± 0.098 | 0.982 ± 0.037 | 1.03 ± 0.063 | 1.04 ± 0.17 | 0.979 (active)
9 | Cc1cn2nc(C(=O)Nc3ccccc3N3CCN(C)CC3)cc2c(=O)[nH]1 | 0.685 ± 0.035 | 1.08 ± 0.11 | 0.864 ± 0.047 | 1.02 ± 0.052 | 1.26 ± 0.076 | 1.09 ± 0.098 | 0.941 (active)
10 | CC(=O)OC1=C(O)C=CC2C(C)=CC(=O)OC12 (configuration not stated) | 0.954 ± 0.12 | 0.823 ± 0.079 | 1.04 ± 0.1 | 0.986 ± 0.034 | 1.3 ± 0.19 | 1.47 ± 0.3 | 1.01 (active)
11 | C=C(Br)Cn1c(COc2ccccc2)nc2ccccc21 | 0.562 ± 0.098 | 1.06 ± 0.12 | 1.05 ± 0.084 | 1.12 ± 0.036 | 1.19 ± 0.28 | 1.19 ± 0.15 | 0.991 (active)
12 | CC(C)(C)CC(=O)Nc1nc2ccc(S(C)(=O)=O)cc2s1 | 0.987 ± 0.12 | 1.19 ± 0.068 | 1.25 ± 0.12 | 0.787 ± 0.033 | 0.831 ± 0.11 | 0.779 ± 0.23 | 0.948 (active)
13 | CC(=O)c1ccc(NC(=O)CSc2ccc(-c3ccc4c(c3)OCO4)nn2)cc1 | 0.846 ± 0.28 | 1.04 ± 0.096 | 0.981 ± 0.11 | 0.955 ± 0.034 | 1.02 ± 0.2 | 1.03 ± 0.11 | 0.99 (active)
14 | COC(=O)C1C(O)CCC2CN3CCc4c([nH]c5ccccc45)C3CC21.Cl (configuration not stated) | 1.19 ± 0.28 | 0.917 ± 0.076 | 0.906 ± 0.058 | 0.92 ± 0.1 | 1.15 ± 0.25 | 1.23 ± 0.15 | 0.995 (active)
15 | CCN(CC)c1ccc(C=NNC(=O)c2ccccc2C)c(O)c1 | 2.52 ± 0.2 | 1.41 ± 0.092 | 3.2 ± 0.13 | 0.442 ± 0.032 | 0.974 ± 0.11 | 0.721 ± 0.15 | 0.444 (inactive)
16 | Cc1cc(C)n(CCCN2C(=O)c3cccc4cccc(c34)C2=O)n1 | 0.926 ± 0.084 | 1.04 ± 0.083 | 0.955 ± 0.11 | 0.993 ± 0.054 | 1.09 ± 0.075 | 1.14 ± 0.088 | 1.01 (active)
17 | Nc1ncnc2c1ncn2C1OC(COP(=O)(O)O)C(O)C1O (configuration not stated) | 1.9 ± 0.51 | 1.3 ± 0.089 | 1.55 ± 0.11 | 1.44 ± 0.052 | 1.19 ± 0.13 | 1.19 ± 0.14 | 0.97 (active)
18 | COc1cccc(S(=O)(=O)N2CCCC(c3nnc(C(F)(F)F)o3)C2)c1 (configuration not stated) | 0.892 ± 0.039 | 1.08 ± 0.09 | 1.03 ± 0.06 | 0.885 ± 0.041 | 1.11 ± 0.27 | 1.3 ± 0.36 | 1.02 (active)
19 | Cc1cccc(CN2CCN(C(c3ccccc3)c3ccc(Cl)cc3)CC2)c1.Cl.Cl (configuration not stated) | 0.289 ± 0.013 | 0.913 ± 0.1 | 1.44 ± 0.082 | 1.35 ± 0.068 | 1.28 ± 0.27 | 1.27 ± 0.35 | 0.272 (inactive)
20 | COc1ccc(CNC(=O)c2cnc3n(c2=O)CCS3)cc1 | 1.21 ± 0.29 | 1.04 ± 0.055 | 2.54 ± 1.4 | 0.934 ± 0.038 | 1.1 ± 0.15 | 1.25 ± 0.19 | 1 (active)
21 | Cn1c(=O)cc(N2CCC[C@@H](N)C2)n(Cc2cc(F)ccc2C#N)c1=O | 0.989 ± 0.074 | 1.02 ± 0.055 | 1.02 ± 0.044 | 0.225 ± 0.013 | 0.971 ± 0.061 | 0.886 ± 0.082 | 1 (active)
22 | CC(C)N1CCN(c2ccc(OC[C@H]3CO[C@](Cn4cncn4)(c4ccc(Cl)cc4Cl)O3)cc2)CC1 | 1.04 ± 0.078 | 1.15 ± 0.077 | 1.08 ± 0.027 | 0.832 ± 0.048 | 1.05 ± 0.042 | 1.02 ± 0.11 | 0.997 (active)
23 | O=C1C(=Cc2ccccc2)SC(=S)N1CO | 0.546 ± 0.053 | 0.757 ± 0.058 | 0.725 ± 0.08 | 0.741 ± 0.073 | 1.03 ± 0.16 | 1.15 ± 0.32 | 0.968 (active)
24 | CC(=O)Nc1ccc(C(=O)Nc2ccc(Cl)cn2)cc1 | 1.16 ± 0.099 | 1.1 ± 0.085 | 1.09 ± 0.11 | 0.942 ± 0.04 | 0.94 ± 0.086 | 1.09 ± 0.15 | 1.04 (active)
25 | Cn1c(=O)[nH]c2nnc(-c3cccnc3)nc2c1=O | 1.09 ± 0.2 | 0.961 ± 0.084 | 0.975 ± 0.081 | 0.927 ± 0.03 | 1.22 ± 0.12 | 1.31 ± 0.13 | 0.881 (active)
26 | COc1ccc(-c2cc(C(F)F)nn2-c2ccc(S(N)(=O)=O)cc2)cc1F | 0.989 ± 0.29 | 0.98 ± 0.05 | 0.993 ± 0.068 | 0.935 ± 0.052 | 1.3 ± 0.24 | 1.23 ± 0.18 | 0.998 (active)
